# S2 tox: reduces viability in counter-screen for ATXN expression inhibitors; 400,000 compounds, 0.49% hits; AID 651635; Potency, µM (doses to about 56.7 µM), usual class: cytotoxic; S2 cells (HEK-293 line with an ATXN2-luciferase reporter) viability, CellTiter-Fluor protease fluorescence, 24 h; also: potency is read from the fitted curve at half-maximal effect; nearly all actives have a fitted effect of over 40% in size
# LDHA inh: LDHA (human) enzyme inhibition; P00338; purified LDHA, NADH/diaphorase-resazurin fluorescence; active compounds read low; activity change, % (values are at about 110 or 230 µM); 480,000 compounds, 0.15% hits; AID 1347041; in the data active = activity change below about -30%; inconclusive = mostly about -25% to -30%;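 also: plate controls were DMSO wells for no effect and wells without enzyme for full effect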
#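 Resorufin fluorescence (ex540/em590), read at 0 and 20 min after diaphorase/resazurin addition, reports the NADH left after a 5 min room-temperature reaction of 2 nM human LDH5 with 0.06 mM NADH and 0.2 mM pyruvate.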
# TGFb SMAD3 inh: TGF-b pathway inhibition; HepG2 CAGA-GFP TGF-b/SMAD3 reporter, GFP fluorescence, 18 h; TGF-beta stimulated, 500 pg/mL final; Potency, µM (series often up to 46.1 µM), for inactives: at the top dose activity, negative = inhibition, most hits filed as inhibitors; 410,000 compounds, 1.2% hits; also: potency is read from the fitted curve at half-maximal effect; % is scaled to controls: 0 for no effect and ±100 for the full control effect; nearly all actives have a fitted effect of over 65% in size
#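 HEPG2 CAGA-GFP, 1000 cells/well; 2 h settle, 37 C; cpd via pin tool; TGF-b 500 pg/mL final; 18 h, 37 C; GFP imaging ex488/em500-530; %Activity normalised to -TGF-b and +DMSO controls; CRC fit, curve class.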
# ATXN2 expr inh: reduces ATXN2 reporter expression in HEK-293 cells | Potency, µM (titrated, usually from 57 µM), inactives show at the top dose activity change, negative = inhibition, usual class: inhibitors | HEK-293 ATXN2-luciferase reporter, luminescence, 24 h | 360,000 compounds, 0.72% hits | AID 1745845; also: potency is read from the fitted curve at half-maximal effect; % is scaled to controls: 0 for no effect and ±100 for the full control effect; nearly all actives have a fitted effect of over 55% in size
#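 ATXN2-luciferase reporter cells (luciferase flanked by upstream and downstream ATXN2 gene portions) were treated 24 h at 37 °C with compounds at up to 57 uM. SteadyGlo luminescence gave expression; GF-AFC fluorescence gave viability.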
# IDH1 R132H inh: human IDH1 R132H inhibition | O75874 | Potency, µM (titrated, usually from 76.6 µM), without a hit: at the highest dose activity change, negative = inhibition, hits mostly inhibitors | 390,000 compounds, 0.093% hits | IDH1-R132H enzyme, NADPH consumption, diaphorase/resazurin fluorescence; also: potency is read from the fitted curve at half-maximal effect; % is scaled to controls: 0 for no effect and ±100 for the full control effect; nearly all actives have a fitted effect of over 65% in size
# Target sequence (O75874 whole entry R132H, stated change not applied): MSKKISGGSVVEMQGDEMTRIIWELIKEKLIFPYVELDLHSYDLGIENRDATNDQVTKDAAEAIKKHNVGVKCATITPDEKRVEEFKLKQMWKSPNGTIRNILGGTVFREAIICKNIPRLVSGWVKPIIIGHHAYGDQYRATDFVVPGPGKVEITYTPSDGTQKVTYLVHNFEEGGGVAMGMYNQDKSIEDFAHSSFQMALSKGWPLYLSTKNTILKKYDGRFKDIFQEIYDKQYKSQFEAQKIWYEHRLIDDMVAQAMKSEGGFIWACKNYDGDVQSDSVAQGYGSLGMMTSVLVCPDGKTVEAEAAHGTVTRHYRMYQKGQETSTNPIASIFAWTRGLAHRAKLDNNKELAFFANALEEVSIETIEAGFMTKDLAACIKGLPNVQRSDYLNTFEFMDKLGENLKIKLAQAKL
#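 IDH1-R132H (0.5 ug/mL dispensed) in pH 7.5 Tris buffer was preincubated 30 min with compound, then given a substrate mix of 0.016 mM NADPH and 2 mM alpha-KG for 80 min at room temperature; remaining NADPH was read by diaphorase/resazurin fluorescence.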
# HepG2 viability: HepG2 cytotoxicity, counter-screen for TGF-b inhibitors; 410,000 compounds, 0.76% hits; Potency, µM (highest dose often 46.1 µM), for the others: at the top dose activity change, negative = cytotoxicity, usual class: cytotoxic; AID 588856; HepG2 CAGA-GFP viability, ATP luminescence, 18 h; also: potency is read from the fitted curve at half-maximal effect
#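 HepG2 CAGA-GFP cells (1000/well, DMEM with 1% FBS) received compound, then TGF-beta at 500 pg/mL final, and were incubated 18 hours at 37 degrees C. Viability was read by CellTiter-Glo luminescence. Media-only wells were set as complete cell-killing and DMSO as no toxicity.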
# Resorufin autofl: interferes with resorufin fluorescence in IDH1 counter-screen | shares compounds with IDH1 R132H inh | Resorufin detection reagent fluorescence interference, cell-free | inhibition of signal, % at 51.2 µM | 750 tested, under 10 active | AID 623980;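 also: 0% = wells with normal resorufin and full inhibition = wells lacking resorufin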
# WT IDH1 inh: wild-type IDH1 (human) inhibition counterscreen | shares compounds with IDH1 R132H inh | WT IDH1 enzyme, NADPH diaphorase/resazurin fluorescence | Potency, µM (titrated, usually from 115 µM), for inactives: at the highest dose activity change, negative = inhibition, actives largely listed as inhibitors | 750 compounds, 9% hits;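 also: potency is read from the fitted curve at half-maximal effect; 0% = full WT IDH1 enzyme control and full inhibition = no enzyme wells; nearly all actives have a fitted effect of over 55% in size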
# Target sequence (O75874 whole entry, looked up): as the sequence (O75874 whole entry R132H, stated change not applied) above, with H132R counted along it
# IDH1 R132H conf: inhibits human mutant IDH1 enzyme in cherrypick confirmation. shares compounds with IDH1 R132H inh. 750 compounds, 83% hits. AID 624002. Potency, µM (doses to about 76.6 µM), without a hit: at the highest dose activity change, negative = inhibition, most hits filed as inhibitors. IDH1 R132H enzyme, NADPH diaphorase/resazurin fluorescence; also: potency is read from the fitted curve at half-maximal effect; nearly all actives have a fitted effect of over 50% in size
# Numbers without * were called inactive; i = inactive; u = inconclusive; x = no result given; [ ] = dose if it differs, or a comment. A selection: hits, their analogues and other compounds. The true share with any hit is near 2.2%. Unless noted, calls follow the shape of the dose curve; as a rule, active = well fitted curve in the direction sought with a large enough effect; inconclusive = small, poorly fitted or top-dose-only effect, or another doubt; inactive = no such curve, though single readings can be large; an effect the other way counts as inactive or inconclusive.
SMILES,S2 tox,LDHA inh,TGFb SMAD3 inh,ATXN2 expr inh,IDH1 R132H inh,HepG2 viability,Resorufin autofl,WT IDH1 inh,IDH1 R132H conf
COc1cc(C(=O)NC2CCN(C)CC2)ccc1Nc1ncc2c(n1)N(Cc1ccccc1)CCC(=O)N2C,u,1,44%,27%,-1%[38.3 µM],-52%,x,x,x
O=C1c2[nH]nc(-c3ccccc3O)c2C(c2ccc(Cl)cc2)N1Cc1ccco1 (configuration not stated),x,-2,u,x,40µM*,16µM*,-1,1%,28µM*
CC1=NN(C(=O)c2csc(C)c2)C(O)(C(F)(F)F)C1 (configuration not stated),i,-2,-6%,5%,4%,-71%,x,x,x
Cc1ccc(C(C(=O)NC2CCCCC2)N(Cc2ccco2)C(=O)Cc2c[nH]c3ccccc23)o1 (configuration not stated),u,-2,u,-26%,u,3%,4,5%,10µM*
CCN1CCN(CCNC(=O)CCCCCn2c(=O)[nH]c3cc(C(=O)OC)ccc3c2=O)CC1,i,-8,26%,2%,9%,-1%,x,x,x
CCOC(=O)N1CCN(C(=O)c2oc3ccc(S(=O)(=O)N4CCCCC4)cc3c2C)CC1,i,-4,1%,-16%,10%,-23%,x,x,x
CCc1ccc(C2c3c(-c4ccccc4)n[nH]c3C(=O)N2c2ccc(C(=O)O)cc2)cc1 (configuration not stated),u,-10,-1%,-18%,35µM*,0%,-5,25µM*,7.1µM*
O=C(Nc1ccccc1)C1CCN(c2nccs2)CC1,i,-1,1%,-1%,0%,2%,x,x,x
Cc1cn([C@H]2C[C@H](O)[C@@H](CCC(=O)NCc3cccs3)O2)c(=O)[nH]c1=O,i,-5,2%,3%,x,17%,x,x,x
C=C1CCC[C@]2(C)C[C@H]3OC(=O)C(CN[C@@H](C)c4ccccc4)[C@H]3CC12 (some centres not stated),u,-1,8%,-29%,3%,-11%,x,x,x
O=c1[nH]cc(N2CCCCCC2)c(=O)[nH]1,i,3,0%,3%,4%,-41%,x,x,x
Cc1cccc(CC(=O)Nc2c(C(=O)Nc3cccc(F)c3)oc3ccccc23)c1,i,5,-20%,34%,-8%,-37%,x,x,x
C=CS(=O)(=O)c1ccc(Oc2ccc(S(=O)(=O)C=C)cc2)cc1,5µM*,-9,0%,8.9µM*,32µM*,3.2µM*,1,u,11µM*
Cc1ccc(N2C(=O)c3n[nH]c(C)c3C2c2ccc(C(C)C)cc2)cc1 (configuration not stated),u,-7,u,u,u,-102%,-11,-16%,28µM*
COC(=O)c1ccc(C2c3c(-c4ccccc4O)n[nH]c3C(=O)N2Cc2cccnc2)cc1 (configuration not stated),u,10,2%,3%,u,8%,5,0%,40µM*
COc1cc2cnc(-c3ccccc3)c(-c3ccc(C#N)cc3)c2cc1OC,u,2,13%,u,32µM*,-8%,0,u,8.9µM*
O=c1c2ccccc2sc2ccc(Br)cc12,x,10,x,x,x,x,x,x,x
COc1ccc(-c2nc(N)ncc2-c2ccc(OC)c(OC)c2)c(O)c1,i,-11,0%,-13%,14%,-22%,x,x,x
COc1ccc(CN(CCC(c2ccccc2)c2ccc(OC(C)C)cc2)C(=O)CCl)cc1OC (configuration not stated),x,-1,u,u,u,10µM*,-7,-17%,7.9µM*
O=C(CCC(=O)N1CCC(c2noc3ccc(F)cc23)CC1)N1CCCCCC1,x,3,x,x,x,x,x,x,x
CC(=O)Nc1ccc2oc(-c3ccc(C)c(Cl)c3)nc2c1,x,2,x,x,x,x,x,x,x
O=C1CCSC2(C(=O)N(Cc3ccc(F)cc3)c3ccccc32)N1c1ccc(Cl)cc1 (configuration not stated),x,4,u,x,u,-58%,-8,-15%,20µM*
CCN1CCC(N(Cc2ccc(F)cc2)C(=O)Nc2ccc(C)c(F)c2)CC1,x,0,x,x,x,-48%,x,x,x
CC(O)(c1ccccc1)c1nc(-c2cccc(F)c2)cs1 (configuration not stated),i,-3,u,-3%,x,-20%,x,x,x
Cc1ccc(C(C(=O)NC2CCCCC2)N(C(=O)Cc2c[nH]c3ccccc23)c2ccccc2C)o1 (configuration not stated),u,0,4%,-16%,u,-1%,2,9%,7.1µM*
COc1ccc(C2c3c(-c4ccccc4)n[nH]c3C(=O)N2c2ccc(C(=O)O)cc2)cc1 (configuration not stated),i,-3,6%,-25%,52µM*,16%,11,u,45µM*
CC1=C(C#N)c2nc(N)c(C#N)c(C)c2/C1=C\c1ccc(-c2ccccc2C(=O)O)o1,u,14,-2%,-1%[11.3 µM],u,7%,-1,25µM*,35µM*
NS(=O)(=O)c1ccc(N2N=C(c3ccc(Br)cc3)CC2c2ccc(F)cc2)cc1 (configuration not stated),x,-3,u,u,u,20µM*,0,2%,u
N#CC(C#N)=C1C(=O)N(CCN2CCOCC2)c2ccccc21,u,37,u,-15%,u,22µM*,4,17%,45µM*

# Compound activity (PubChem)
